Measured values reported in ChEMBL document CHEMBL2218924, “A broad activity screen in support of a chemogenomic map for kinase signalling research and drug discovery” (Biochem J, 2013).

How the values were obtained:
[1] = biological target: SRSF protein kinase 2 (Homo sapiens) (UniProt P78362); settings: at 10 µM
[2] = biological target: T1, Mitogen-activated protein kinase kinase kinase 7 (Homo sapiens) (UniProt O43318); settings: at 10 µM
T1 sequence (whole entry): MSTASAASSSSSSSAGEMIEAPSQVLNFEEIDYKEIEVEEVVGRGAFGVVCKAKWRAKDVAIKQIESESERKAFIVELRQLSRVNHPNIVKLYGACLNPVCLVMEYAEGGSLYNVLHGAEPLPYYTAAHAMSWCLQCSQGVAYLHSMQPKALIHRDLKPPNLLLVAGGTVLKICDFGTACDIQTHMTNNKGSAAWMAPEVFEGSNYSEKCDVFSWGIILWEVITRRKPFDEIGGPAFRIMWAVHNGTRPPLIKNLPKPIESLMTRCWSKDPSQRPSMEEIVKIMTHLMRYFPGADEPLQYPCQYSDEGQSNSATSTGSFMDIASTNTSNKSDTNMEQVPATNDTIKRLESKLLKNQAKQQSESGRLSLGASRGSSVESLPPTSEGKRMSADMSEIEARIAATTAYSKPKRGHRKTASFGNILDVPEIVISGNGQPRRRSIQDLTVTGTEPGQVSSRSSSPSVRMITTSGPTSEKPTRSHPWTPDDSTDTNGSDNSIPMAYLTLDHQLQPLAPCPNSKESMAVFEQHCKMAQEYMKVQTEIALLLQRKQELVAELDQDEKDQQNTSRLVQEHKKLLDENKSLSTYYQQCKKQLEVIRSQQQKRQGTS

[3] = biological target: T2, Serine/threonine-protein kinase TBK1 (Homo sapiens) (UniProt Q9UHD2); settings: at 1 µM
T2 sequence (whole entry): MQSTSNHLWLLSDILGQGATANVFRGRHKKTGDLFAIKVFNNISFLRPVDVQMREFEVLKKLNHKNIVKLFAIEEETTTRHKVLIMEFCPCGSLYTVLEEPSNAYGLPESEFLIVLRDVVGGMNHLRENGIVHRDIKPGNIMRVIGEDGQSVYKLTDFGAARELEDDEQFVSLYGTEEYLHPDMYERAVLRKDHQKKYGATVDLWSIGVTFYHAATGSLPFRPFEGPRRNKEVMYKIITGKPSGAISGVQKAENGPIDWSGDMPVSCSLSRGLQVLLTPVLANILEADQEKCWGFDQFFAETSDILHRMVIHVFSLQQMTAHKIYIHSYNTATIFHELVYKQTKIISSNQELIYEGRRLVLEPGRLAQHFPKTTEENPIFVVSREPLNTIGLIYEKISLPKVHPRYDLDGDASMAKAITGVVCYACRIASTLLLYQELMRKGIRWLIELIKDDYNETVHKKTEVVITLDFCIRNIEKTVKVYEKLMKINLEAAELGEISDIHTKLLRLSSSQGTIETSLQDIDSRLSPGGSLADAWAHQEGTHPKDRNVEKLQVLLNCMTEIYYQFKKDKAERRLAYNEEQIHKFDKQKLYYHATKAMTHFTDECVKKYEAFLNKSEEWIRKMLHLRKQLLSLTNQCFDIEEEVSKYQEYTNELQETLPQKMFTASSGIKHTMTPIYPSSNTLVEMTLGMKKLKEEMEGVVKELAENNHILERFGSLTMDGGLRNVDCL

[4] = biological target: Serine/threonine-protein kinase SIK1 (Homo sapiens) (UniProt P57059); settings: at 10 µM
Serine/threonine-protein kinase SIK1 (Homo sapiens), sequence (P57059 whole entry): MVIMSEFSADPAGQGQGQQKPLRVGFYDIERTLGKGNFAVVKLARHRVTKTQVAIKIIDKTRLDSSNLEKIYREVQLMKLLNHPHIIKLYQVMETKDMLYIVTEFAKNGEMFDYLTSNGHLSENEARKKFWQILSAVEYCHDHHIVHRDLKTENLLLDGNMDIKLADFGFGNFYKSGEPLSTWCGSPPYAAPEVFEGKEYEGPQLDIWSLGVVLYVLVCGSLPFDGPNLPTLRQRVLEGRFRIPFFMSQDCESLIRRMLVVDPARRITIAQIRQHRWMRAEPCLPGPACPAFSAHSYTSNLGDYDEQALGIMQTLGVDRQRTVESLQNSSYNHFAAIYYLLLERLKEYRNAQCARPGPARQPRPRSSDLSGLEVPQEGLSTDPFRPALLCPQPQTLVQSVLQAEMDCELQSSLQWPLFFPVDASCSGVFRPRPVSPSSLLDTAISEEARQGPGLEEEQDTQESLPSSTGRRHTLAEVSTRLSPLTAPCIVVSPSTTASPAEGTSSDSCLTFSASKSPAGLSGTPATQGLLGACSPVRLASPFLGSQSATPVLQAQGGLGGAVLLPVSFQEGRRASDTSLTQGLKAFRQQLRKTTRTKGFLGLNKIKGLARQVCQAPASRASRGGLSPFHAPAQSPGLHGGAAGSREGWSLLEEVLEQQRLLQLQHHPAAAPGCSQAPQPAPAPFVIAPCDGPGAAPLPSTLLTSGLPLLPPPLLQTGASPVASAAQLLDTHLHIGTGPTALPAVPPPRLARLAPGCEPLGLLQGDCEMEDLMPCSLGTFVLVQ

[5] = biological target: Serine/threonine-protein kinase PLK2 (Homo sapiens) (UniProt Q9NYY3); settings: at 1 µM
Serine/threonine-protein kinase PLK2 (Homo sapiens), sequence (Q9NYY3 whole entry, looked up): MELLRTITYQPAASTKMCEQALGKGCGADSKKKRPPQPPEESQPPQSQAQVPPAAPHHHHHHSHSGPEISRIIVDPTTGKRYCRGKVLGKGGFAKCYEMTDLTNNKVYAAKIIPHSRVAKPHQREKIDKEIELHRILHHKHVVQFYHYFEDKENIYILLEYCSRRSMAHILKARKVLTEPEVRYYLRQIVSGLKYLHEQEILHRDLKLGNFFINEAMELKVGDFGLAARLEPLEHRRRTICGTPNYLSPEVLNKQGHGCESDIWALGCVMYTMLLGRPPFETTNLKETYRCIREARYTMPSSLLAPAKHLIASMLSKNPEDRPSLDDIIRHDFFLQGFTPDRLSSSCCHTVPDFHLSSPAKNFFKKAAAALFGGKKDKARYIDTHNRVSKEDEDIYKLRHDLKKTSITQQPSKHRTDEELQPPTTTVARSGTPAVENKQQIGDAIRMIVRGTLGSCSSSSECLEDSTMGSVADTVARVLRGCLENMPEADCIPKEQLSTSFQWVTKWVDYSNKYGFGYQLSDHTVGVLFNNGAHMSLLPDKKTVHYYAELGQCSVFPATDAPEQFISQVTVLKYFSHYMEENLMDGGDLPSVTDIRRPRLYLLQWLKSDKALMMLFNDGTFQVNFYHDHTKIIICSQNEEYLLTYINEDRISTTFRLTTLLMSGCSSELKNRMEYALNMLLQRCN

[6] = biological target: Serine/threonine-protein kinase PLK2 (Homo sapiens) (UniProt Q9NYY3); settings: at 10 µM
[7] = biological target: T3, Serine/threonine-protein kinase TAO2 (Homo sapiens) (UniProt Q9UL54); settings: at 1 µM
T3 sequence (whole entry): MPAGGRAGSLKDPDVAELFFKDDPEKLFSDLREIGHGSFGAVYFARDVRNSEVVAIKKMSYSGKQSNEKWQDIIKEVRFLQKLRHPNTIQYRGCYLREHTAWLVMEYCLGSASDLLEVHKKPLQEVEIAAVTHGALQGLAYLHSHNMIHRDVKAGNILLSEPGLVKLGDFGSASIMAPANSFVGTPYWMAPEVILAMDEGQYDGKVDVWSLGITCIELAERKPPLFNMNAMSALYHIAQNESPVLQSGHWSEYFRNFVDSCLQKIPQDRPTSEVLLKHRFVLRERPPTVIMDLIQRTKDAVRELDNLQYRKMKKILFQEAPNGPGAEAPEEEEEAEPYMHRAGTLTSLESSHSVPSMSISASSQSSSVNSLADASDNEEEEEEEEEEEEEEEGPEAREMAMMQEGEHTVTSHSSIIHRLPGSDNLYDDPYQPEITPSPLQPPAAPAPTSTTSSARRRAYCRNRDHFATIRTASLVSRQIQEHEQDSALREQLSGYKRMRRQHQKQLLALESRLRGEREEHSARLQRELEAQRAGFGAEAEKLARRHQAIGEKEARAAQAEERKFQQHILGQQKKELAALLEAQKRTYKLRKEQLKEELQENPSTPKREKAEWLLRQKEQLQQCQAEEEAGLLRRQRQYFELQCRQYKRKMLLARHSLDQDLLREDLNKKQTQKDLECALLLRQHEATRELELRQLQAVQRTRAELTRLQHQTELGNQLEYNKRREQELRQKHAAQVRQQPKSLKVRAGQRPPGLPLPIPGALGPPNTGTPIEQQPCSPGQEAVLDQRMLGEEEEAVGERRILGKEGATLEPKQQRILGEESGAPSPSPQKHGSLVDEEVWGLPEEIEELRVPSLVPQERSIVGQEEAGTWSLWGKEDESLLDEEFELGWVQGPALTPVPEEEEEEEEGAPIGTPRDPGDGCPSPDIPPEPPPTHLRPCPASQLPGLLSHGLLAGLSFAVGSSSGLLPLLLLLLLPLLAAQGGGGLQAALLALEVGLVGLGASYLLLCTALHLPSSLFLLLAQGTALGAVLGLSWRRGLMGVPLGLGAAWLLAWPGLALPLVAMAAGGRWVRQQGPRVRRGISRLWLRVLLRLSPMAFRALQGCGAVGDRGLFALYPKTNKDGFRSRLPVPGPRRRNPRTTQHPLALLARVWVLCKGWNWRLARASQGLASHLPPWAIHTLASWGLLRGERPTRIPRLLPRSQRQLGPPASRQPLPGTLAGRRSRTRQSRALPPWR

[8] = biological target: T3, Serine/threonine-protein kinase TAO2 (Homo sapiens); settings: at 10 µM
[9] = biological target: T4, Serine/threonine-protein kinase TAO3 (Homo sapiens) (UniProt Q9H2K8); settings: at 1 µM
T4 sequence (whole entry): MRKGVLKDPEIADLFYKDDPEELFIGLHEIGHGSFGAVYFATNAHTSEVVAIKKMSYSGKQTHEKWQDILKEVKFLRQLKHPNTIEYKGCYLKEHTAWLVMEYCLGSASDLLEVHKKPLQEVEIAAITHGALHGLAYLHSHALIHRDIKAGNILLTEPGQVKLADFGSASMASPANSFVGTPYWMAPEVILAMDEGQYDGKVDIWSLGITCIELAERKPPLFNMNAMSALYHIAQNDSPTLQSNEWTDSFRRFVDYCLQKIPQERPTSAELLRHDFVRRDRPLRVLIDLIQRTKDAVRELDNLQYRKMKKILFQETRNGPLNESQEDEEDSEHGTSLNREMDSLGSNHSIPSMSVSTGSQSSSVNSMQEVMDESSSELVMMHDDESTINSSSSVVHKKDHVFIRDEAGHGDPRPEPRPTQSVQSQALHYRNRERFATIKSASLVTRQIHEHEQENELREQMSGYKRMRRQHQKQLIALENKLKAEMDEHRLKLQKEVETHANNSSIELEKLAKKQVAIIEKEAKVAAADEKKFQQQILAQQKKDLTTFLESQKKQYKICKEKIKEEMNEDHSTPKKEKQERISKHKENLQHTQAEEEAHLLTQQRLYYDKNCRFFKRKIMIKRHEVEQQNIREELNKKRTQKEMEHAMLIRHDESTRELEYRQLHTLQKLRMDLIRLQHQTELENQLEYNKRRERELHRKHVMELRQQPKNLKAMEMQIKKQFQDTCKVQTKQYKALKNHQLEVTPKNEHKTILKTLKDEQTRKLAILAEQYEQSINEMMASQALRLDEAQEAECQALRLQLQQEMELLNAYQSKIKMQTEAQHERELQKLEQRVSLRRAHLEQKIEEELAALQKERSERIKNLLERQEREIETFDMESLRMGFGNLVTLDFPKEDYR

[10] = biological target: T4, Serine/threonine-protein kinase TAO3 (Homo sapiens); settings: at 10 µM
[11] = biological target: SRSF protein kinase 1 (Homo sapiens) (UniProt Q96SB4); settings: at 10 µM
SRSF protein kinase 1 (Homo sapiens), sequence (Q96SB4 whole entry): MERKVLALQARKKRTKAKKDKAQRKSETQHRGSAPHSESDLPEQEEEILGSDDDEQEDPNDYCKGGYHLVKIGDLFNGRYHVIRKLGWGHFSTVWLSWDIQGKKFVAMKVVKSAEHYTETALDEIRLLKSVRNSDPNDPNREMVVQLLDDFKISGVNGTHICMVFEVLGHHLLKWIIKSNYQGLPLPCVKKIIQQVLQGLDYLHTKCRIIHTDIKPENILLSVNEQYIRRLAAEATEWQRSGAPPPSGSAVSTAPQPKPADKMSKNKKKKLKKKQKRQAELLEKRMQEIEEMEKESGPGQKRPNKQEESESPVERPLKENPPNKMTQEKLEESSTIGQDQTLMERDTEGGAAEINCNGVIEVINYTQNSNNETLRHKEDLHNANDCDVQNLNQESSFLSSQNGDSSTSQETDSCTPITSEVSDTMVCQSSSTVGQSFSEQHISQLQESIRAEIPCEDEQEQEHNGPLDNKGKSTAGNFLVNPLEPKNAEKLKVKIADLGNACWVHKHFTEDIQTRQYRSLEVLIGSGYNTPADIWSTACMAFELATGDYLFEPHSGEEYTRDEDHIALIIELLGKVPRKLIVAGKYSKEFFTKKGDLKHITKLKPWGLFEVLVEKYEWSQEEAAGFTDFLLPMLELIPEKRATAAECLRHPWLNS

[12] = biological target: Serine/threonine-protein kinase 33 (Homo sapiens) (UniProt Q9BYT3); settings: at 1 µM
Serine/threonine-protein kinase 33 (Homo sapiens), sequence (Q9BYT3 whole entry, looked up): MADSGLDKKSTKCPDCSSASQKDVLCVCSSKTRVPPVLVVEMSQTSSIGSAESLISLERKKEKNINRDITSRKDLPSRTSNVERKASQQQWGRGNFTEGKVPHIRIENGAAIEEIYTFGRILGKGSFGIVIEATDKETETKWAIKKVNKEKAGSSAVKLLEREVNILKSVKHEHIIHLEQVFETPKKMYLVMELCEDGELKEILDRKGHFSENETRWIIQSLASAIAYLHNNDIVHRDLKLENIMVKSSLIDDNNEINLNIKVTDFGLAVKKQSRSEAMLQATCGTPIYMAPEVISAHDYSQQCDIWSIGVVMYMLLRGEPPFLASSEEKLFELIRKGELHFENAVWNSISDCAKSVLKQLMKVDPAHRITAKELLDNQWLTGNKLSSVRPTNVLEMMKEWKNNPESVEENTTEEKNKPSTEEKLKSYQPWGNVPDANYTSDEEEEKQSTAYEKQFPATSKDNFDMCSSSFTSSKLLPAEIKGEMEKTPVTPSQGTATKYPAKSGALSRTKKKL

[13] = biological target: Serine/threonine-protein kinase 33 (Homo sapiens) (UniProt Q9BYT3); settings: at 10 µM
[14] = biological target: T5, Serine/threonine-protein kinase TAO1 (Homo sapiens) (UniProt Q7L7X3); settings: at 1 µM
T5 sequence (whole entry): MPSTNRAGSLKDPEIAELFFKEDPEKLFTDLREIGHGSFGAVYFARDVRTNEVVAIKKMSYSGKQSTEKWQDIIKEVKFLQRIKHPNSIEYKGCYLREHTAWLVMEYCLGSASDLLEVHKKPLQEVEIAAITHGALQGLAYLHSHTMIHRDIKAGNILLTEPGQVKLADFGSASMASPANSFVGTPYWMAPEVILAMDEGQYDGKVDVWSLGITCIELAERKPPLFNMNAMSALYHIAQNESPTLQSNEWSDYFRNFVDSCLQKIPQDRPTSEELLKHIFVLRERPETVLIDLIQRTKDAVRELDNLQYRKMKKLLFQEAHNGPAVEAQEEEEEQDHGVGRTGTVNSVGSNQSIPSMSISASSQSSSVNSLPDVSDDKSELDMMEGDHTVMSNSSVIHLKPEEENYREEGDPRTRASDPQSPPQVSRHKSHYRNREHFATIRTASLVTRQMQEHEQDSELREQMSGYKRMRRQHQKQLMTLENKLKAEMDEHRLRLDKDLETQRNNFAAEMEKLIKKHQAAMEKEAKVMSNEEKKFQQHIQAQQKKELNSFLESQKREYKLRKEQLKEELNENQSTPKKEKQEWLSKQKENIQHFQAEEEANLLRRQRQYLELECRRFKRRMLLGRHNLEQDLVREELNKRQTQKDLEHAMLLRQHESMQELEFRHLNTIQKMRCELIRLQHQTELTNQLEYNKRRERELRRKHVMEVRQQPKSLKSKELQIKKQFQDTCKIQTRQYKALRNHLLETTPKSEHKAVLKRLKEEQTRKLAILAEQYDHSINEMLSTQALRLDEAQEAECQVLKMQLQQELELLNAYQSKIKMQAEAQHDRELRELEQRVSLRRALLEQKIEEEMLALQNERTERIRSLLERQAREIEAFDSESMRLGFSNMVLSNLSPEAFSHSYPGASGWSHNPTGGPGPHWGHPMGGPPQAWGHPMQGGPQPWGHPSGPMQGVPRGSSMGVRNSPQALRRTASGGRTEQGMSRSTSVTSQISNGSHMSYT

[15] = biological target: T5, Serine/threonine-protein kinase TAO1 (Homo sapiens); settings: at 10 µM
[16] = biological target: SRSF protein kinase 1 (Homo sapiens) (UniProt Q96SB4); settings: at 1 µM
[17] = biological target: SRSF protein kinase 2 (Homo sapiens) (UniProt P78362); settings: at 1 µM
[18] = biological target: Tyrosine-protein kinase SYK (Homo sapiens) (UniProt P43405); settings: at 1 µM
[19] = biological target: Tyrosine-protein kinase SYK (Homo sapiens) (UniProt P43405); settings: at 10 µM
[20] = biological target: T1, Mitogen-activated protein kinase kinase kinase 7 (Homo sapiens); settings: at 1 µM

SRSF protein kinase 2 (Homo sapiens), sequence (P78362 whole entry, looked up): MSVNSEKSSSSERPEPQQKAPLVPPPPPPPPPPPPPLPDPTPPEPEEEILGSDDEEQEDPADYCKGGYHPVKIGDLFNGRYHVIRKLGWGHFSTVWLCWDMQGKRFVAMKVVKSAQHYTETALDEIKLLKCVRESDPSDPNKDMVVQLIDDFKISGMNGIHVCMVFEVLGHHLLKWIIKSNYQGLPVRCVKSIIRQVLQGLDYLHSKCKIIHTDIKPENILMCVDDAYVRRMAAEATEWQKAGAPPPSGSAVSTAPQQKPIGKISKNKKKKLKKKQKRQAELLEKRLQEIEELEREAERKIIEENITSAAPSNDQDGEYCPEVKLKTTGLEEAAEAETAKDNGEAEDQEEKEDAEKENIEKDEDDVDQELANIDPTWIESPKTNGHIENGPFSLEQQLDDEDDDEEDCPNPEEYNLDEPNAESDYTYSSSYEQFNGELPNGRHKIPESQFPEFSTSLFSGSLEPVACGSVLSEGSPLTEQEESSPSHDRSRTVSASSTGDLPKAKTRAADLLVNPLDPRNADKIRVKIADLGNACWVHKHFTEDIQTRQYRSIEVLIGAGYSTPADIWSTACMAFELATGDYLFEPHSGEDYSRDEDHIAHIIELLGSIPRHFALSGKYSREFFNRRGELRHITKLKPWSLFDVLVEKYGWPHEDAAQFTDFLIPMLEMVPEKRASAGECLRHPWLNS

COc1ccc(CNC(=O)Nc2ncc([N+](=O)[O-])s2)cc1
residual activity [1]: 78%
residual activity [2]: 79%
residual activity [3]: 59%

N#C/C(=C1/Nc2ccccc2S1)c1ccnc(NCCc2cccnc2)n1
residual activity [4]: 78%
residual activity [5]: 97%
residual activity [6]: 71%
residual activity [7]: 68%
residual activity [8]: 24%
residual activity [9]: 84%
residual activity [10]: 37%
residual activity [3]: 71%

O=C(NC(NC(=S)Nc1ccc(F)c([N+](=O)[O-])c1)C(Cl)(Cl)Cl)C(c1ccccc1)c1ccccc1 (centres undefined)
residual activity [11]: 92%
residual activity [1]: 98%
residual activity [12]: 98%
residual activity [13]: 91%
residual activity [5]: 90%
residual activity [6]: 87%
residual activity [2]: 92%
residual activity [14]: 93%
residual activity [15]: 83%
residual activity [7]: 91%
residual activity [8]: 92%
residual activity [9]: 96%
residual activity [10]: 90%
residual activity [3]: 96%

COc1cc2ncnc(Nc3cccc(Cl)c3)c2cc1OC
residual activity [16]: 101%
residual activity [11]: 108%
residual activity [17]: 104%
residual activity [5]: 109%
residual activity [6]: 82%
residual activity [18]: 121%
residual activity [19]: 71%
residual activity [14]: 102%
residual activity [15]: 76%
residual activity [7]: 113%
residual activity [8]: 86%
residual activity [9]: 102%

NCCNc1ncc(C(N)=O)c(Nc2cccc(C(F)(F)F)c2)n1
residual activity [4]: 20%
residual activity [18]: 6%
residual activity [19]: 0%
residual activity [20]: 78%
residual activity [2]: 25%
residual activity [14]: 78%
residual activity [15]: 28%
residual activity [9]: 73%
residual activity [10]: 32%
residual activity [3]: 79%

CC(C)N(CCC(=O)c1ccc2ccccc2c1)Cc1ccccc1
residual activity [1]: 85%
residual activity [18]: 127%
residual activity [20]: 87%
residual activity [2]: 86%
residual activity [7]: 100%
residual activity [8]: 88%
residual activity [3]: 52%

O=C1C(Cl)=C(N2C(=O)CCC2=O)C(=O)c2ccccc21
residual activity [4]: 98%
residual activity [1]: 88%
residual activity [5]: 100%
residual activity [6]: 90%
residual activity [18]: 100%
residual activity [19]: 101%
residual activity [20]: 94%
residual activity [2]: 83%
residual activity [14]: 89%
residual activity [15]: 94%
residual activity [9]: 101%
residual activity [10]: 94%
residual activity [3]: 68%

O=c1c(-c2ccc(F)cc2)c(-c2ccncc2)[nH]n1-c1ccc(Cl)cc1
residual activity [18]: 41%
residual activity [19]: 37%
residual activity [8]: 77%
residual activity [9]: 99%

COc1ccc(COc2ccc(Cc3cnc(N)nc3N)cc2OC)cc1
residual activity [4]: 111%
residual activity [18]: 118%
residual activity [7]: 100%
residual activity [8]: 79%
residual activity [3]: 61%

O=C(Nc1ccc(Cl)cc1)c1ccccc1NCc1ccncc1
residual activity [7]: 101%
residual activity [8]: 61%

c1ccc(-c2cnc(Nc3ccc(OCCN4CCCC4)cc3)s2)cc1
residual activity [4]: 10%
residual activity [18]: 129%
residual activity [19]: 72%
residual activity [2]: 74%
residual activity [14]: 82%
residual activity [15]: 28%
residual activity [7]: 81%
residual activity [8]: 21%
residual activity [9]: 82%
residual activity [10]: 27%
residual activity [3]: 70%
